The list is not random: actives were taken first. Their share in the collection is about 18%.
TDP1 inh – qHTS Assay for Inhibitors of Tyrosyl-DNA Phosphodiesterase (TDP1); recombinant TDP1, AlphaScreen DNA substrate cleavage; AID 485290, 2010; Tyrosyl-DNA phosphodiesterase 1 (Homo sapiens), Q9NUW8; actives 0.28% (n = 350,000); Potency, µM (highest dose often 130 µM), without a hit: top-dose activity change, negative = inhibition, most hits filed as inhibitors; note: potency is the fitted concentration of half-maximal effect; nearly all actives have a fitted effect of over 40% in size
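Recombinant E. coli-expressed Tdp1 (1 nM) preincubated with compound 15 min at RT, then 5'-biotin/3'-phosphotyrosine-FITC DNA substrate (15 nM) added for 5 min. AlphaScreen beads (10 ug/ml) added, 10 min RT; tyrosine-FITC cleavage read as signal loss.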
Six1-Eya2 blk – qHTS Assay for Inhibitors of the Six1/Eya2 Interaction; AlphaScreen GST-Six1/His-Eya2 binding, biochemical; hits give low values; activity change, % (no concentration beside the values); actives 0.56% (n = 360,000); Homeobox protein SIX1 (Homo sapiens) + Protein phosphatase EYA2 (Homo sapiens), …; in the data active = activity change below about -65%; inconclusive = mostly about -30% to -63%
Target sequence (O00167 whole entry, looked up): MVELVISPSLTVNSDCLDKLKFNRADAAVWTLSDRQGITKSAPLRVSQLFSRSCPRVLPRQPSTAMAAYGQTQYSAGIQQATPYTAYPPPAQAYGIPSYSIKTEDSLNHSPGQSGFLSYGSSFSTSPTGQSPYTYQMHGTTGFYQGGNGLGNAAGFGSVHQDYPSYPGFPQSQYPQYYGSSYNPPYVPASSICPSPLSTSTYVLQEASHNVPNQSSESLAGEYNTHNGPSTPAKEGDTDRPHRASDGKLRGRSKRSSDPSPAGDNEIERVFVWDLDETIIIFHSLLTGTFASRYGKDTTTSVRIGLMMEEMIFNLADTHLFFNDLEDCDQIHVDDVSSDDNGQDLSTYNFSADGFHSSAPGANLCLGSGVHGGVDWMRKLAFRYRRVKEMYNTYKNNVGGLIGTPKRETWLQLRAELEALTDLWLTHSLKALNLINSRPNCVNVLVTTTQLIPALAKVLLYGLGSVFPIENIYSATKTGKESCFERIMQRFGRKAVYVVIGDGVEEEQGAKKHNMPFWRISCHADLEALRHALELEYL
Target sequence (Q15475 whole entry, looked up): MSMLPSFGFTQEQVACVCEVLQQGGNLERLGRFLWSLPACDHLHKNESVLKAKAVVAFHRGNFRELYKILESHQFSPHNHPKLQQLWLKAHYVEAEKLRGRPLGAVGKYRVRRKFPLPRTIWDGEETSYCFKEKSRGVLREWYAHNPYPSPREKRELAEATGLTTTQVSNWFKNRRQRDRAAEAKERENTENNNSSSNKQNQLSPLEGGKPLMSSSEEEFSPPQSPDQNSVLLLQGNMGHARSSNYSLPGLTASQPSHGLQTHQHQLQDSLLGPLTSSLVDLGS
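AlphaScreen luminescence read after one hour at 37 °C in darkness. Pin-transferred compounds met GST-Six1 and His-Eya2 protein (5X stock 250 nM/500 nM) plus glutathione donor and Ni-chelate acceptor beads (5X, 50 ug/mL).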
CtBP-E1A blk – qHTS Assay for Inhibitors of the CtBP/E1A Interaction | CtBP / adenovirus E1A interaction (AlphaScreen) | AlphaScreen GST-E1A/His-CtBP binding, 1536-well; hits give low values | activity change, % (test concentration not listed) | actives 0.49% (n = 340,000); in the data active = activity change below about -65%; inconclusive = mostly about -30% to -63%
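Steps: dispense buffer (Tris pH 8.0, NaCl 300 mM, TCEP 1 mM, BSA, Tween 20); add 5X protein mix (GST-E1A, His-CtBP, 125 nM each); pin 23 nL compound; 2 h at 37 °C, dark; add 5X beads (50 ug/mL); 1 h; read.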
IL-1B inflam inh – qHTS for Inhibitors of Inflammasome Signaling: IL-1-beta AlphaLISA Primary Screen; THP-1 LPS/ATP IL-1B secretion, AlphaLISA, 16 h; hits give low values; activity change, % at 57.5 µM; actives 4.7% (n = 360,000); AID 743279, 2014; in the data active = activity change below about -50%; inconclusive = mostly about -30% to -49%
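Secreted IL-1B measured by AlphaLISA bead assay after 16 h compound exposure of THP-1 cells; compounds (final up to 57.5 uM) added 1 h before LPS (250 ng/mL) and ATP (1.25 mM) stimulation; lower signal means less secretion.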
DT40 TDP1 CPT – qHTS for Inhibitors of human tyrosyl-DNA phosphodiesterase 1 (TDP1): qHTS in cells in presence of CPT; chicken DT40 Tdp1-/-;hTDP1 cells + 20 nM CPT, ATP luminescence, 48 h; actives 12% (n = 420,000); Potency, µM (highest dose often 46.2 µM), for inactives: at the top dose activity change, negative = growth inhibition, most hits filed as inhibitors; note: potency is the fitted concentration of half-maximal effect; nearly all actives have a fitted effect of over 55% in size
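Cell growth measured by CellTiter-Glo luminescence after a minimum 48 h, 37 C compound exposure with 20 nM CPT in Tdp1-knockout DT40 cells stably expressing hTDP1, seeded 400/well; qHTS titration format.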
TDP1 cell noCPT – qHTS for Inhibitors of human tyrosyl-DNA phosphodiesterase 1 (TDP1): qHTS in cells in absence of CPT | DT40 Tdp1-/- hTDP1 cells, no CPT, ATP luminescence, 48 h | Potency, µM (series often up to 46.2 µM), without a hit: at the highest dose activity change, negative = growth inhibition, most hits filed as inhibitors | actives 15% (n = 420,000); note: potency is the fitted concentration of half-maximal effect; nearly all actives have a fitted effect of over 55% in size
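Seeded 400 DT40-hTDP1 cells/well (vehicle DMSO, no 20 nM CPT); pinned compounds; ≥48 hr at 37 °C; CellTiter-Glo luminescence as viability measure.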
An asterisk follows results filed as active; ? = inconclusive; . = no result shown; [ ] = another dose, or the depositor's remark. Unless noted, calls come from the whole dose curve; as a rule, active = well fitted curve in the direction sought with a large enough effect; inconclusive = small, poorly fitted or top-dose-only effect, or another doubt; inactive = no such curve, though single readings can be large; an effect the other way counts as inactive or inconclusive. % is set by controls: 0 for no effect and ±100 for the full control effect.

SMILES	TDP1 inh	Six1-Eya2 blk	CtBP-E1A blk	IL-1B inflam inh	DT40 TDP1 CPT	TDP1 cell noCPT
CC(=O)Oc1ccc(N(C(C)=O)S(=O)(=O)c2ccccc2)c2ccccc12	.	0	-3	122	21µM*	?
COc1ccc(C(=O)c2c(N)sc3c2CCN(C(=O)OC(C)(C)C)C3)cc1	.	1	18	.	15µM*	-62%
CN(C)c1ccc(CN(C(=O)/C=C/c2ccccc2Cl)C2CCS(=O)(=O)C2)cc1 (stereo not given)	.	?	?	-9	?	21µM*
COc1ccc(CNC(=O)c2cc3c(s2)CN(Cc2ccccc2)C3)cc1	7%	-2	0	?	8%	-3%
COc1ccc(C)cc1NC(=O)c1ccc2c(c1)OCO2	2%	9	7	2	-12%	-25%
COc1ccc(-c2ccc(C(=O)N3CCOCC3)c3occc23)c(C)c1	.	0	-10	16	15µM*	18µM*
CCc1cc2c(=O)n(Cc3ccco3)c(SCC(=O)N(C)C3CCS(=O)(=O)C3)nc2s1 (stereo not given)	6%	-10	-3	30	-24%	?
CC(C)(C)OC(=O)CNC(=O)c1nc[nH]c1C(=O)NCc1ccccc1	.	5	-19	19	?	-16%
CCCCSc1nc(C)cc(SCC(=O)N/N=C/c2cccc(OC)c2O)n1	9%	?	?	136	1.5µM*	1.3µM*
Cc1ccccc1NC(=O)c1c(Cl)nc(C)c(Cl)c1C	5%	6	8	17	3%	-3%
Cc1ccn2cc(-c3cccc(NC(=O)c4cccs4)c3)nc2c1	1%	-15	-17	-99*	?	21µM*
COc1cccc(NC(=O)CSc2nnc(COc3ccc(Cl)cc3)o2)c1	6%	.	.	.	-14%	-6%
CN(C)/N=C1\CCS(=O)(=O)c2sccc21	3%	23	.	-12	-26%	-16%
Cc1ccc(N(C(C)C(=O)Nc2ccc3c(c2)OCO3)S(C)(=O)=O)cc1 (stereo not given)	3%	1	-11	-4	13µM*	21µM*
CC(=O)c1cccc(NC(=O)c2csc(-n3nc(C)cc3C(F)(F)F)n2)c1	2%	0	6	-23	-20%	-22%
COc1ccc(CNC(=O)CN(C(=O)CCC(=O)Nc2ccccn2)c2ccccc2OC)cc1	1%	9	0	-4	-12%	?
CC(=O)Nc1ccc(S(=O)(=O)Nc2nc3ccccc3nc2-n2ccc(=NC(=O)c3ccccc3)cc2)cc1	4%	?	-14	3	14%	-16%
CC(C)(C)OC1NS(=O)(=O)OCC1NCOC(Cl)(Cl)Cl (stereo not given)	.	-7	-6	-23	3.3µM*	3.7µM*
CCCOc1ccc(Br)cc1CSC(=N)N	3%	12	19	-86*	6.5µM*	2.1µM*
CCOC(=O)N1CCC(NC(=O)CS(=O)Cc2nc(-c3ccc(C)cc3)oc2C)CC1 (stereo not given)	6%	-1	0	10	?	-15%
COCCNC(=O)C1(C)CCN(C(=O)c2ccc(F)c(C)c2)C1 (stereo not given)	.	1	3	5	-6%	-8%
Cc1c(Cl)cccc1NC(=O)CCS(=O)(=O)c1ccc2c(c1)CC(C)N2C(=O)C1CC1 (stereo not given)	-3%	.	.	.	5.2µM*	4.1µM*
Cc1ccc2cc(CCNC(=O)c3ccc4c(c3)OCO4)c(=O)[nH]c2c1C	1%	-3	2	0	21µM*	15µM*
CC1CC(C)CN(C(=O)COC(=O)CCc2nc3ccccc3c(=O)[nH]2)C1 (stereo not given)	3%	4	7	33	-23%	0%
C[C@@]12C(=O)Nc3cc(F)ccc3C(=O)N1[C@H]1c3ccccc3OC[C@@H]1[C@@H]2c1ccccc1	1%	-12	2	-75*	?	?
SMILES	TDP1 inh	Six1-Eya2 blk	CtBP-E1A blk	IL-1B inflam inh	DT40 TDP1 CPT	TDP1 cell noCPT
CCOC(=O)N1CCN(C(=O)C(NC(=O)c2ccc(C(C)(C)C)cc2)C(C)C)CC1 (stereo not given)	1%	3	19	0	8.2µM*	2.3µM*
Cc1cccc(-c2noc(CN(C(=O)c3ccc(Br)o3)C(C)C)n2)c1	-5%	-12	-6	-5	?	-9%
Cc1ccc(-n2c(=O)c3c(C)c(C)sc3n(CC(=O)c3ccc(Cl)cc3)c2=O)cc1C	3%	.	.	.	-14%	-5%
CCOC(=O)c1ccc(NC(=O)CC2S/C(=N/N=C3/NC(=O)CS3)NC2=O)cc1 (stereo not given)	2%	?	?	24	-6%	-19%
COc1ccc(C2CCCN2C(=S)Nc2cccc(C)c2)cc1OC (stereo not given)	3%	-4	0	-24	?	?
Cc1c(NC(=O)c2cc(-c3cccs3)nc3ccccc23)c(=O)n(-c2ccccc2)n1C	-3%	-7	-19	-89*	?	21µM*
CCOC(=O)c1c(C)[nH]c(CCC(=O)NCc2cccc(OC)c2)c1C	5%	.	.	.	?	?
O=C(Nc1ccc(-n2cccn2)cc1)C1CCN(Cc2ccccn2)CC1	5%[56.1 µM]	-12	-1	?	0%	-1%
Cc1onc(-c2c(Cl)cccc2Cl)c1C(=O)NC(C)(C)CO	4%	8	-1	-4	-12%	-3%
CC1=C(C(=O)OC2CCCC2)C(c2coc3ccccc3c2=O)C2=C(CC(C)(C)CC2=O)N1 (stereo not given)	5%	-6	-1	-11	16µM*	?
CCC(C)(C)n1nnnc1C(c1ccccc1)N1CCN(Cc2ccccc2)CC1 (stereo not given)	6%	3	-1	-6	19%	6%
C#CCN(C[C@H]1[C@H](OC(=O)NCc2ccco2)[C@H](OC(=O)NCc2ccco2)C[C@@H](C(=O)OC)[C@H]1C(=O)OC)S(=O)(=O)c1ccc(C)cc1	.	?	?	-72*	21µM*	?
COc1cccc(NC(=O)N2CCc3nc(NCc4cccc(Oc5ccccc5)c4)ncc3C2)c1	.	-8	-10	34	10µM*	21µM*
Cc1ccnc(NC(=O)/C=C/c2cccs2)c1	4%	2	0	-98*	?	12µM*

Bioassay records: PubChem, National Center for Advancing Translational Sciences (NCATS)
